Results from ChEMBL document CHEMBL3988442, “University of Dundee, Small-Polar-MMV Screening Library” (2021).
For some of these results: Entries with a potency or affinity are not part of this list.

What was measured:
Design in all cases: scale not given: direction of the effect not stated beside the values
[1] = target: Protein translocase subunit SecA (Escherichia coli (strain K12)) (UniProt P10408); experiment: Assay to Identify E. coli SecA ATPase Inhibitors; format: functional; settings: 30 µM
Sequence of Protein translocase subunit SecA (Escherichia coli (strain K12)) (P10408 whole entry): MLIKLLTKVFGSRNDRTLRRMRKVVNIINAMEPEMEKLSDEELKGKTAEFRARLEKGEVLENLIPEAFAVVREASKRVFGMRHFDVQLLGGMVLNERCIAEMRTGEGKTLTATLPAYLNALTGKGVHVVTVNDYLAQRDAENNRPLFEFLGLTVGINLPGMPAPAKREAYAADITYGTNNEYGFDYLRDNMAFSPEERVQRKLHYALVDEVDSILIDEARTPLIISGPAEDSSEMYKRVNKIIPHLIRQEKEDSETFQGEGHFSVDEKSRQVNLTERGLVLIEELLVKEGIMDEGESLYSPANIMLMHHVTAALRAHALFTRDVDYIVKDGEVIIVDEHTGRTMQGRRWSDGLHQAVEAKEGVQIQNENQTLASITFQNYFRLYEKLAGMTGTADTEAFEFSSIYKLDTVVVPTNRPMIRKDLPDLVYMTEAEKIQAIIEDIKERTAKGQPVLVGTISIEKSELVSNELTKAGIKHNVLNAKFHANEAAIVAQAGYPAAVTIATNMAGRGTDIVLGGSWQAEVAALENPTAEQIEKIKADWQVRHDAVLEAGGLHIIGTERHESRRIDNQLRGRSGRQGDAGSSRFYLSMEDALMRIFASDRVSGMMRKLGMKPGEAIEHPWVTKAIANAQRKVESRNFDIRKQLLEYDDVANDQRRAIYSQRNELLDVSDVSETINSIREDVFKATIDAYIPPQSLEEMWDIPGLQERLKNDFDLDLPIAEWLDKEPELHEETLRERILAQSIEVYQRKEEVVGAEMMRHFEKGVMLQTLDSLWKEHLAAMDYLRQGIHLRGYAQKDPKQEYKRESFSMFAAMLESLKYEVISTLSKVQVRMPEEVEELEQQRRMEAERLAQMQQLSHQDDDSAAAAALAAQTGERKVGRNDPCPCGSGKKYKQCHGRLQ

[2] = target: T1, Ubiquitin-activating enzyme e1, putative (Leishmania donovani (strain BPK282A1)) (UniProt E9BSI1); experiment: Leishmania donovani Ubiquitin Activating Enzyme (LdE1); format: functional; settings: 30 µM
T1 sequence (whole entry): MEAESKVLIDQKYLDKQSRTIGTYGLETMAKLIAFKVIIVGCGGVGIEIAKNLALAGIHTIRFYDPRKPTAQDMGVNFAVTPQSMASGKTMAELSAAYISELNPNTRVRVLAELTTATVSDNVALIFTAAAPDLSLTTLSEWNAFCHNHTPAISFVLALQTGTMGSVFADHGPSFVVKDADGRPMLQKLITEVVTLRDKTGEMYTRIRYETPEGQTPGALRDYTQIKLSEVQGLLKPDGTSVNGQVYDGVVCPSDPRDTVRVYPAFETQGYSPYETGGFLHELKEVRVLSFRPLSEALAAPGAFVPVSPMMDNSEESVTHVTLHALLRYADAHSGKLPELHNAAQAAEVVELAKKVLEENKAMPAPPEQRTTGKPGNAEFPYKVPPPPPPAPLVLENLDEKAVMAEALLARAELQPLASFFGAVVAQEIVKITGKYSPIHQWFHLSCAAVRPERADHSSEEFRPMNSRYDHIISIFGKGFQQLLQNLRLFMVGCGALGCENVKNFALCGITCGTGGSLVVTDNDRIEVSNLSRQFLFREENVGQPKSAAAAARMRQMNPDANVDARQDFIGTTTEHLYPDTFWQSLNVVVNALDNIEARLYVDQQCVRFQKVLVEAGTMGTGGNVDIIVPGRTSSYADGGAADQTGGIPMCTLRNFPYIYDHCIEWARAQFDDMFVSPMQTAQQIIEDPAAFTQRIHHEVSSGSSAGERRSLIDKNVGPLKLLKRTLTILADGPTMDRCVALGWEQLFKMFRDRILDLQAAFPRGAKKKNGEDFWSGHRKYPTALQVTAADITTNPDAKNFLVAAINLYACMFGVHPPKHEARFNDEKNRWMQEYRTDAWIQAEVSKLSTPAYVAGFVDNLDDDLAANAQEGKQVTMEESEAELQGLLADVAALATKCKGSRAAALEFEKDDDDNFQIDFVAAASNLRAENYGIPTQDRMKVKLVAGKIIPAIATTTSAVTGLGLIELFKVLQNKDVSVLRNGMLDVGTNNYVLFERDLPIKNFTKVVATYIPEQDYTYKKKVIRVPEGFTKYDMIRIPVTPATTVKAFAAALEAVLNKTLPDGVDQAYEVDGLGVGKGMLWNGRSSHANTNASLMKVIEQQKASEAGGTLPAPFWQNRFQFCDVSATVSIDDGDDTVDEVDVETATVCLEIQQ

[3] = target: AMP-activated protein kinase, AMPK (Homo sapiens) (UniProt P54646+O43741+P54619+Q9UGJ0+Q9Y478+Q13131+Q9UGI9); experiment: AMP-dependent Kinase enzyme assay. An in vitro enzyme assay that detects ADP turnover that is directly proportional to AMPK activity. This uses naive AMPK that is activated during the assay with MK-8722; format: functional; settings: 30 µM
[4] = target: Sialic acid-binding Ig-like lectin 9 (Homo sapiens) (UniProt Q9Y336); experiment: Hs-Siglec9 ALPHAscreen SOP 20170721; settings: 10 µM
Sequence of Sialic acid-binding Ig-like lectin 9 (Homo sapiens) (Q9Y336 whole entry): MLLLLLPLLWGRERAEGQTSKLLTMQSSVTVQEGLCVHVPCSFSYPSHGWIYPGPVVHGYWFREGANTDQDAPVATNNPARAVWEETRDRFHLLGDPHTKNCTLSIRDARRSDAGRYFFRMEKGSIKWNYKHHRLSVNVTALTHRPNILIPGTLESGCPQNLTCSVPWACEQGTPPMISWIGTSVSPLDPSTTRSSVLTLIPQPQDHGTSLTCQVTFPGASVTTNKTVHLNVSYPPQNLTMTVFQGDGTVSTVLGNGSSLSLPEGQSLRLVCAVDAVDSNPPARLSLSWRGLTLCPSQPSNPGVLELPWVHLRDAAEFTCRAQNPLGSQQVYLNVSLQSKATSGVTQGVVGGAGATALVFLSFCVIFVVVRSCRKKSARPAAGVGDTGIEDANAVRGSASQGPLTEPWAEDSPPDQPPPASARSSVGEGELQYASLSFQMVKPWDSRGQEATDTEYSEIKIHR

Trypanosoma cruzi = experiment: Trypanosoma cruzi phosphomannomutase and mannose-1-phosphate guanylyltransferase assay; format: functional; settings: 10 µM
[5] = target: T2, Arginase-2, mitochondrial (Homo sapiens) (UniProt P78540); experiment: in vitro enzyme assay to detect the production of urea directly proportional to the activity of Arginase II; format: functional; settings: 33.3 µM; note: in the data most compounds retested in dose-response had high values
T2 sequence (whole entry): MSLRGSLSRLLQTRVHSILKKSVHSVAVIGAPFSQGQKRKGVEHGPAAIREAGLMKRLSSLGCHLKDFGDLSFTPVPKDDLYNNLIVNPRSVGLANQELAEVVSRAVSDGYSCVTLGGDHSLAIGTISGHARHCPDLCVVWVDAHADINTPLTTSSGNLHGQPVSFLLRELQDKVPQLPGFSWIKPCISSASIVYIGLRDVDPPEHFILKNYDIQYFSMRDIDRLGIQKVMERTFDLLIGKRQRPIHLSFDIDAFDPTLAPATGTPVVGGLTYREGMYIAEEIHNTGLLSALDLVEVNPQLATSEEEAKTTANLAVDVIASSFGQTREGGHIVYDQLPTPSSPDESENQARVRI

[6] = target: T3, Proteasome subunit beta (Trypanosoma cruzi) (UniProt O96673); experiment: Trypanosoma cruzi proteasome chymotrypsin-like activity (TcProtChymo) assay.; note: in the data most compounds retested in dose-response had high values; format: functional; settings: 9.37 µM
T3 sequence (whole entry): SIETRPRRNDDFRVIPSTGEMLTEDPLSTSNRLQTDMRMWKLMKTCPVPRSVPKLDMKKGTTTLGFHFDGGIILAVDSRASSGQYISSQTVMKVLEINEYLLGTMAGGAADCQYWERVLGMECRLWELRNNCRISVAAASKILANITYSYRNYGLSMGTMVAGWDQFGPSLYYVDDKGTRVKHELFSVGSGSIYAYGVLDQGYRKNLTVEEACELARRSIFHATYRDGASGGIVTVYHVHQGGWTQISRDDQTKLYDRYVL

Homo sapiens = species on record: Homo sapiens; experiment: To identify inhibition of the IFN signalling (Jak-Stat) pathway via expression of an eGFP reporter gene under the control of an IFN-stimulated response element (ISRE) containing MxA promoter.; format: functional; settings: 30 µM
[7] = target: T4, Tyrosyl-tRNA synthetase, putative (Trypanosoma cruzi (strain CL Brener)) (UniProt Q4DSP6); experiment: Trypanosoma cruzi tyrosyl tRNA synthetase (TcYRS) _High Tyrosine SOP; format: functional; settings: 30 µM; note: in the data most compounds retested in dose-response had high values
T4 sequence (whole entry): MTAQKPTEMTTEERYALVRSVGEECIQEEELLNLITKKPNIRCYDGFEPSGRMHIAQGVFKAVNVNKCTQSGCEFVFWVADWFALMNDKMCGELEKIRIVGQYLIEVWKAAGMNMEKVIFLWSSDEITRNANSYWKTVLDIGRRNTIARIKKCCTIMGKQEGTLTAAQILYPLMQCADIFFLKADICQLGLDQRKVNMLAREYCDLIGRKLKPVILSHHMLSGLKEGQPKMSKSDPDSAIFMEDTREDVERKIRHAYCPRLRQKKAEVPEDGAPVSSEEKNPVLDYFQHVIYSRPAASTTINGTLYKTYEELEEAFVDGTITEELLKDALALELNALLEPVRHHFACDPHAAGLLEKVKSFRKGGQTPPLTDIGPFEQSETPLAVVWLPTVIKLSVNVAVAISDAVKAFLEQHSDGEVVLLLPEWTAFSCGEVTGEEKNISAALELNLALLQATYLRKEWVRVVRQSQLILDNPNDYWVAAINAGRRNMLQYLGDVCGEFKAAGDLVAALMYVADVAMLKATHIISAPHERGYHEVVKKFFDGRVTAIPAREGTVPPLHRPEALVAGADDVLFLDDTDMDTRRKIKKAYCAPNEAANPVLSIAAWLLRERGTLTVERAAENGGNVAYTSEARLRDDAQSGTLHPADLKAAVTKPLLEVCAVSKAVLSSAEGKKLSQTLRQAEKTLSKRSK

[8] = target: T4, Tyrosyl-tRNA synthetase, putative (Trypanosoma cruzi (strain CL Brener)); experiment: Trypanosoma cruzi tyrosyl tRNA synthetase (TcYRS) SOP; format: functional; settings: 30 µM
[9] = target: Chromo domain-containing protein 1 (Saccharomyces cerevisiae (strain ATCC 204508 / S288c) (Baker's yeast)) (UniProt P32657); experiment: ScCHD-1 Enzyme Inhibition Assay; format: functional; settings: 30 µM; note: in the data most compounds retested in dose-response had high values
Sequence of Chromo domain-containing protein 1 (Saccharomyces cerevisiae (strain ATCC 204508 / S288c) (Baker's yeast)) (P32657 whole entry, the tested form may be a part): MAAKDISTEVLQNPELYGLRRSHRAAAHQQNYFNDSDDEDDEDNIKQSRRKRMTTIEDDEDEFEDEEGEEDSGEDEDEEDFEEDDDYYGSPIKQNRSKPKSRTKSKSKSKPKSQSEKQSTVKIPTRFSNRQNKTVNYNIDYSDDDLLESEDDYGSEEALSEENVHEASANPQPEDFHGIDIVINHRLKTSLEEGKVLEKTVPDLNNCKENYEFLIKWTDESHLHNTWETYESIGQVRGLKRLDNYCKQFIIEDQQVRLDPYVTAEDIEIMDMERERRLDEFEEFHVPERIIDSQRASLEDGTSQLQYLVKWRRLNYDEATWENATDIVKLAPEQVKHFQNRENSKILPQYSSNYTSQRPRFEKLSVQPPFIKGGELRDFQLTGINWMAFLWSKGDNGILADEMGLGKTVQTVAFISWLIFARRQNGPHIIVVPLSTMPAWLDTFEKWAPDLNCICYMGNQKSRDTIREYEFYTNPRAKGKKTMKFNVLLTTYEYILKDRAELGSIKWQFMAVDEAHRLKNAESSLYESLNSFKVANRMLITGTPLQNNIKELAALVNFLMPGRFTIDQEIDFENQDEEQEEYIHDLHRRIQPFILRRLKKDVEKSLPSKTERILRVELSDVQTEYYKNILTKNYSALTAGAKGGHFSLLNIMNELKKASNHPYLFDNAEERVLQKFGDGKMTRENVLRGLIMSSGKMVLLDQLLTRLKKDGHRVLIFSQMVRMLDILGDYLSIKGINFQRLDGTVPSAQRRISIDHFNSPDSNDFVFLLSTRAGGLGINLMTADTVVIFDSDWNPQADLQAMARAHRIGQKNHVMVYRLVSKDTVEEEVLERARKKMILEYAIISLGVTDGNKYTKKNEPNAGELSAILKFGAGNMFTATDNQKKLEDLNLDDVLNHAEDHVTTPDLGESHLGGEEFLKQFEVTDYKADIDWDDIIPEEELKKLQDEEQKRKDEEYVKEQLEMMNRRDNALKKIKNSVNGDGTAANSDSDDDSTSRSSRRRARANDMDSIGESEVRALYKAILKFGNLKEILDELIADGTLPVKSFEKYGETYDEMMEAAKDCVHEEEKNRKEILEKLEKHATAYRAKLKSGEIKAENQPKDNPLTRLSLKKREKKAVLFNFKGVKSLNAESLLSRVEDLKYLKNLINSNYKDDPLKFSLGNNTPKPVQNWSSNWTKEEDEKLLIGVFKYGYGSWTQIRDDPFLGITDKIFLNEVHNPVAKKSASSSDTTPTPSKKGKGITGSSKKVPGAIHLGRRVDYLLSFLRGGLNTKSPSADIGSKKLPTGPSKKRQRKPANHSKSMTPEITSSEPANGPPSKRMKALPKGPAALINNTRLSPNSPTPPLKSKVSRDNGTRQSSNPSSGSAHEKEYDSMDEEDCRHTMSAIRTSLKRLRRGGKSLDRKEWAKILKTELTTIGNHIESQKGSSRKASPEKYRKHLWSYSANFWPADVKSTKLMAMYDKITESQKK

CCCn1nc2c(cc1=O)CN(CCCS(N)(=O)=O)CC2
Percent Effect [1]: -1.13% | Percent Effect [2]: 0% | Percent Effect [3]: -142% | Percent Effect [4]: 6.58% | Percent Effect (Trypanosoma cruzi): -3.3% | Percent Effect [5]: 6.01% | Percent Effect [6]: 12.1% | Percent Effect (Homo sapiens): -3.47% | Percent Effect [7]: -1.48% | Percent Effect [8]: -8.64% | Percent Effect [9]: -2.91%

O=c1cc2c(nn1CN1CCN(c3cccc(Cl)c3)CC1)CCC2
Percent Effect [1]: -3.06% | Percent Effect [2]: 6.67% | Percent Effect [3]: 0.948% | Percent Effect [4]: 5.21% | Percent Effect (Trypanosoma cruzi): 0.589% | Percent Effect [5]: -6.87% | Percent Effect [6]: 19% | Percent Effect (Homo sapiens): 4.05% | Percent Effect [7]: 6.35% | Percent Effect [8]: 12.8% | Percent Effect [9]: -2.65%

c1cnn(C2CN(Cc3nc(-c4ccsc4)no3)C2)c1
Percent Effect [1]: -3.15% | Percent Effect [2]: -10.5% | Percent Effect [3]: -7.01% | Percent Effect [4]: 2.96% | Percent Effect (Trypanosoma cruzi): 8.27% | Percent Effect [5]: 1.15% | Percent Effect [6]: 12.7% | Percent Effect (Homo sapiens): -0.515% | Percent Effect [7]: 4.41% | Percent Effect [8]: 12.2% | Percent Effect [9]: -4.96%

CNS(=O)(=O)c1ccc(C(=O)NCCNc2ncccn2)cc1
Percent Effect [1]: -3.65% | Percent Effect [2]: 10.5% | Percent Effect [3]: -2.1% | Percent Effect [4]: -1.6% | Percent Effect (Trypanosoma cruzi): -2.52% | Percent Effect [5]: -1.08% | Percent Effect [6]: 7.36% | Percent Effect (Homo sapiens): -4.68% | Percent Effect [7]: 6.4% | Percent Effect [8]: 23.5% | Percent Effect [9]: -3.3%

O=C(c1ccco1)N1CC[C@H]2[C@H]1CCN2CC1CCOCC1
Percent Effect [1]: -5.53% | Percent Effect [2]: 0% | Percent Effect [3]: 11.2% | Percent Effect [4]: -3.38% | Percent Effect (Trypanosoma cruzi): -3.74% | Percent Effect [5]: 1.17% | Percent Effect [6]: -2.56% | Percent Effect (Homo sapiens): 6.93% | Percent Effect [7]: 6.38% | Percent Effect [8]: 3.85% | Percent Effect [9]: -1.01%

Cn1nc(CNC(=O)C2CC2)cc1C1CC1
Percent Effect [1]: -5.14% | Percent Effect [2]: 18.2% | Percent Effect [3]: 3.71% | Percent Effect [4]: 7.61% | Percent Effect (Trypanosoma cruzi): 2.27% | Percent Effect [5]: -4.52% | Percent Effect [6]: 4% | Percent Effect (Homo sapiens): 6.02% | Percent Effect [7]: 0% | Percent Effect [8]: 11.5% | Percent Effect [9]: -7.39%

CC(C)CCN1CN=C(NS(=O)(=O)c2ccc(F)cc2)NC1
Percent Effect [1]: -1.41% | Percent Effect [2]: 6.67% | Percent Effect [3]: 4.23% | Percent Effect [4]: 1.92% | Percent Effect (Trypanosoma cruzi): -1.38% | Percent Effect [5]: -9.33% | Percent Effect [6]: 9.61% | Percent Effect (Homo sapiens): -4.88% | Percent Effect [7]: 5.29% | Percent Effect [8]: 10.3% | Percent Effect [9]: -8.81%

O=C(CSC1=NS(=O)(=O)c2cc(F)ccc2N1)c1ccc(Cl)cc1
Percent Effect [1]: -1.43% | Percent Effect [2]: 0% | Percent Effect [3]: 2.41% | Percent Effect [4]: -0.28% | Percent Effect (Trypanosoma cruzi): -5.42% | Percent Effect [5]: 4.52% | Percent Effect [6]: 6.44% | Percent Effect (Homo sapiens): 11.1% | Percent Effect [7]: 4.23% | Percent Effect [8]: 11.5% | Percent Effect [9]: -7.8%

O=C(Nc1cccnc1)[C@H]1C[C@@H]2CCN(c3nncs3)C[C@H]2O1
Percent Effect [1]: -0.711% | Percent Effect [2]: 5.41% | Percent Effect [3]: -5.74% | Percent Effect [4]: -1.47% | Percent Effect (Trypanosoma cruzi): 2.54% | Percent Effect [5]: -2.08% | Percent Effect [6]: 10.4% | Percent Effect (Homo sapiens): 4.24% | Percent Effect [7]: 10.9% | Percent Effect [8]: 13.4% | Percent Effect [9]: -4.77%

CS(=O)(=O)N1CC[C@H]2[C@H](C[C@@H](Cn3cncn3)N2CC2CC2)C1
Percent Effect [1]: -6.68% | Percent Effect [2]: 10.4% | Percent Effect [3]: 9.89% | Percent Effect [4]: 7.05% | Percent Effect (Trypanosoma cruzi): -1.87% | Percent Effect [5]: -4.14% | Percent Effect [6]: 7.16% | Percent Effect (Homo sapiens): -4% | Percent Effect [7]: 3.23% | Percent Effect [8]: 6.17% | Percent Effect [9]: -0.097%

COc1ncccc1NC(=O)NC1CCOc2ccccc21 (stereo unspecified)
Percent Effect [1]: -1.57% | Percent Effect [2]: 16.2% | Percent Effect [3]: -3.28% | Percent Effect [4]: 8.29% | Percent Effect (Trypanosoma cruzi): 5.29% | Percent Effect [5]: -4.62% | Percent Effect [6]: 8.08% | Percent Effect (Homo sapiens): 23.4% | Percent Effect [7]: 6.93% | Percent Effect [8]: 25.6% | Percent Effect [9]: -3.65%
